# This is a sample that favours compounds with a hit; in the whole collection about 4.6% have one here.
# V-ATPase pHluor: regulators of yeast V-ATPase proton pumping, primary screen, pHLuorin cytosolic pH fluorescence; S. cerevisiae; response, % at 10 µM; AID 504577, 2011; actives 0.37% (n = 350,000); in the data active = response mostly above about 7.3%, no sharp cut-off; inactive = mostly below about 5.4%; also: actives read high
# tim10-1 inh: growth inhibitors of tim10-1 mutant yeast, primary screen, luminescence, uHTS; AID 463190, 2010; S. cerevisiae tim10-1 ts strain growth, BacTiter-Glo, 24 h; inhibition, % at 20 µM; actives 2.2% (n = 330,000);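 active = inhibition of at least 40%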;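 also: mutant grown at 25 °C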
# SKKanGAS inh: S. pyogenes SKKanGAS growth inhibitors in kanamycin, primary screen, streptokinase expression inhibitor project, SKKanGAS strain, BacTiter-Glo luminescence. actives 1.3% (n = 300,000). 6 h. inhibition, % at 7.5 µM;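 active = mean replicate score, as percent of positive control median, at least 50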;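 also: strain carries kanamycin resistance gene driven by streptokinase promoter and grows in 40 µg/ml kanamycin; loss of luminescence reflects streptokinase promoter inhibition or plain growth inhibition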
# PfHsp90 yeast 2: growth inhibition of PfHsp90-expressing yeast, primary screen, antimalarial PfHsp90 inhibitor project, S. cerevisiae, BacTiter-Glo luminescence, single point, set 2 | BacTiter-Glo ATP, 48 h; yeast lacking PDR1 and PDR3 efflux regulators | inhibition, % at 9.4 µM | actives 0.32% (n = 310,000);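 active = every replicate shows inhibition above about 80%, whatever the replicate mean, limit read from the data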
# TIM10 inh: growth inhibitors of isogenic TIM10 control yeast, primary screen, counter-screen for tim10-1 yeast inhibitor project, luminescence, uHTS; S. cerevisiae TIM10 strain growth, BacTiter-Glo luminescence, 24 h; inhibition, % at 10 µM; actives 1.4% (n = 330,000);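 active = inhibition of 40% or more at the single tested concentration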;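 also: wild-type TIM10 isogenic control strain grown at permissive 25 °C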
# tim23-1 inh: growth inhibitors of tim23-1 mutant yeast, primary screen, luminescence, uHTS; S. cerevisiae tim23-1 growth, BacTiter-Glo luminescence, 24 h; inhibition, % at 20 µM; actives 1.3% (n = 330,000); AID 463212, 2010;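 active = growth inhibition of the mutant yeast at or above 50%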;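 also: temperature-sensitive mutant grown at 25 °C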
# TIM10 conf: growth inhibitors of wild-type TIM10 yeast, confirmation, counter-screen for tim10-1 synthetic lethality project, single concentration, luminescence, S. cerevisiae; shares compounds with TIM10 inh; S. cerevisiae tim10 strain growth, BacTiter-Glo luminescence, 24 h; inhibition, % at 10 µM; actives 63% (n = 4,600); AID 463215, 2010;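 active = inhibition of yeast growth at or above a set limit in either of two replicates at 10 µM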; also: this counterscreen used the strain with wild-type TIM10
# tim23-1 conf: tim23-1 mutant yeast growth inhibitors, confirmation, luminescence, single concentration. shares compounds with tim23-1 inh. S. cerevisiae tim23-1 growth, BacTiter-Glo luminescence, 24 h. actives 83% (n = 4,400). inhibition, % at 20 µM;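 active = inhibition above about 39% in either of two replicate wells at 20 µM, limit read from the data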;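 also: temperature-sensitive tim23-1 mutant grown at 25 °C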
# V-ATPase pH SP: yeast V-ATPase proton pumping modulators, confirmation, S. cerevisiae, pH-sensitive GFP, second cherry-pick; actives 2% (n = 980); S. cerevisiae pHLuorin cytosolic pH, V-ATPase proton transport; AID 602197, 2012; shares compounds with V-ATPase pHluor; response, % at 10 µM; in the data active = response above about 24%
# Numbers stand for hits; - = inactive; ? = inconclusive; . = not tested or not shown.
SMILES,V-ATPase pHluor,tim10-1 inh,SKKanGAS inh,PfHsp90 yeast 2,TIM10 inh,tim23-1 inh,TIM10 conf,tim23-1 conf,others
N/C(=N\OC(=O)c1cc(Cl)ccc1Cl)c1ccccn1,-,-,-,-,58.5,65.8,44.0,56.7,
Cc1nn2c(NCc3ccccn3)c3c(nc2c1-c1ccccc1)CCC3,-,-,-,.,55,56,52,57,
CCOc1c(Cl)cc(CNCC(O)c2ccccc2)cc1OC (stereo not drawn),-,-,-,-,-,-,.,.,
CC(C)Cn1c(-c2cccs2)nc2nc3ccccc3nc21,-,-,-,-,-,-,.,.,
C=CCOc1ccc(CN(C)C(=O)CNC(=O)c2ccc(-c3ccccc3)cc2)cc1,-,-,-,-,-,-,.,.,
CCOC(=O)c1cnc(-n2nc(C)cc2C)nc1NC1CCCC1,-,-,97,-,45,52,51,44,
CCN(CC)C(=O)CSc1nnc(-c2ccccc2)o1,-,-,-,-,-,-,.,.,V-ATPase pH SP=-
CCOC(=O)c1nn(-c2ccc(OCC)cc2)c2nc(-c3ccco3)c(C#N)c(=O)n12,-,-,-,-,-,-,.,.,
CC(=O)Nc1nc(-c2ccc([N+](=O)[O-])cc2)cs1,-,-,-,-,-,-,.,.,
Cc1ccc(-n2sc3ccccc3c2=O)cc1,-,-,96,-,65,59,-,56,
O=Cc1ccccc1OCCCOc1cccc2cccnc12,-,-,-,-,49,76,52,79,
O=Cc1cn(-c2ccccc2)nc1-c1ccncc1,-,-,-,.,47,56,38,47,
Cc1ccc(SCCNC(=S)Nc2ccccc2)cc1,-,-,-,.,-,-,.,.,
CCC(C)c1ccc(NC(=O)c2cccs2)cc1 (stereo not drawn),-,-,-,-,52,72,45,73,
CC(=O)c1cccc(OCc2cc(C(=O)NCc3nc(C)c(C)s3)no2)c1,-,-,-,-,-,-,.,.,
N#CC1(c2nc3ccccc3[nH]2)CC1c1ccc2c(c1)OCO2 (stereo not drawn),.,-,-,.,56,56,32,72,
O=C(NCc1nc2ccccc2[nH]1)C1=C[C@@H](c2ccc(C(F)(F)F)cc2)C[C@@H](OCc2ccc(CO)cc2)O1,-,-,-,-,-,-,.,.,
CCc1ccc(-c2cc(C(=O)N3N=C(C(F)F)CC3(O)C(F)F)c3ccccc3n2)cc1 (stereo not drawn),-,-,-,111,48,54,-,-,
CC(=O)Nc1ccc(SCC(=O)c2cc(C)n(-c3ccccc3)c2C)cc1,-,-,-,-,48,54,44,53,
O=C(CNC(=S)NC(=O)c1cccs1)c1ccccc1,-,-,-,-,44,63,-,67,
CCOC(=O)C1CCN(C(=O)c2cc3cc(C)ccc3[nH]2)CC1,-,-,-,-,-,-,.,.,
COc1ccc(NC(=S)Nc2ccc(C)c(Cl)c2)cc1OC,-,-,-,-,-,-,.,.,
CN1CCc2cc3c(c4c2[C@H]1[C@H](O)c1ccccc1-4)OCO3,-,-,-,-,53,58,68,63,
COc1ccccc1C/C(N)=N/OC(=O)c1ccc2c(c1)OCO2,8.5,-,-,-,71,72,80,77,V-ATPase pH SP=-
Cc1ccc(-n2c(O)c(C=Nc3ccccc3-c3n[nH]c(=S)[nH]c3=O)c3ccccc3c2=O)cc1C,-,-,?,-,-,-,.,.,
SMILES,V-ATPase pHluor,tim10-1 inh,SKKanGAS inh,PfHsp90 yeast 2,TIM10 inh,tim23-1 inh,TIM10 conf,tim23-1 conf,others
Cc1c(NS(C)(=O)=O)cccc1-c1nc2cccnc2s1,-,-,-,-,-,-,.,.,
N/C(CC1CC1(Cl)Cl)=N\OC(=O)c1ccccc1 (stereo not drawn),-,-,-,-,52,80,66,73,
Oc1c(Br)cc(Br)cc1C=Nc1ccc2c(c1)OCCO2,-,-,-,-,56,84,34,92,
CCCn1c(=O)c(C(=O)N/N=C/c2ccccc2F)c(O)c2ccccc21,-,-,-,.,-,-,.,.,
COc1ccc(CN(Cc2nc3ccccc3c(=O)[nH]2)C(=O)NC2CCCCC2)cc1,-,-,-,-,-,-,.,.,
CN1C(=S)N(c2cccnc2)C(=O)/C1=C\c1ccc(C(C)(C)C)cc1,-,-,-,?,55.0,55.2,55.8,46.5,
CC(=O)C1=C(O)C(=O)N(c2ccc(Br)cc2)C1c1ccccc1[N+](=O)[O-] (stereo not drawn),-,-,-,-,-,-,.,.,
Cc1ccc2[nH]cc(C(=O)CCl)c2c1,-,-,-,-,-,58,.,66,
Cc1cccc(/C(N)=N/OC(=O)c2ccc(Cl)cc2Cl)c1,-,-,-,-,85.5,65.9,87.6,39.8,
O=C(Nc1nc2ccccc2s1)C1CCCO1 (stereo not drawn),-,-,-,-,-,-,.,.,
CCOc1cc(/C=N/O)cc(Br)c1OCC,-,-,-,-,-,-,.,.,
CNc1nc(Nc2ccc(C)c(Cl)c2)c2cnn(C)c2n1,-,-,-,-,-,-,.,.,
O=C(O)c1ccc(N/N=C/c2ccc(-c3ccc(Br)cc3)o2)cc1,-,-,?,-,-,52,.,47,
Cc1ccc(/C(N)=N/OC(=O)c2ccc(C)cc2Cl)cc1,-,-,-,-,82.2,80.2,88.6,-,
Oc1ccccc1N=Nc1nc(-c2ccccc2)c(-c2ccccc2)[nH]1,-,-,114,106,56,53,57,62,
Cc1sc2c(c1C)CN(CCN1CCOCC1)CN2C(=O)c1ccccc1,-,-,-,-,-,-,.,.,
CCSc1ccc(/C(N)=N/OC(=O)c2cccs2)cn1,-,-,-,-,63,61,63,74,
Cc1cc(-c2ccccc2)nc(N/N=C/c2ccc(O)cc2O)n1,-,-,-,-,57,64,61,70,
CCCCN1C(=O)C(CC(=O)NCCCCc2ccccc2)CC(C(=O)N(C)C)=C1C (stereo not drawn),-,.,.,.,.,.,.,.,
CC1(CCC(=O)O)C(=O)CCC2C1CCC1(C)C2CCC1(C)O (stereo not drawn),-,.,.,.,.,.,.,.,
CC(C)(C)NC(=O)CN1CCN(C(=O)CCl)CC1,-,-,.,-,-,-,.,.,
